This is part of a sample that, as a whole, favours compounds with a hit. Of some 79,000 tested, about 15% had one in any assay. Unmarked numbers belong to inactive results. Calls of active or inactive are those of the source. Rule as the data show it: active = growth inhibition above about 70%; inactive = the rest.
What was measured:
[1] = NCI Yeast Anticancer Drug Screen. Data for the rad50 strain (AID 155);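 also: 0% = growth of vehicle-only cultures of the same strain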; settings: S. cerevisiae rad50 strain growth inhibition; at 50.0 µM; active compounds read high
Summary of the method: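 Readout: growth inhibition relative to vehicle-treated cultures. Compound exposure was carried out in a genetically defined yeast strain deficient in DNA damage repair.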

[2] = NCI Yeast Anticancer Drug Screen. Data for the mec2-1 strain (AID 157); settings: S. cerevisiae mec2-1 strain, at 50.0 µM, active compounds read high
Summary of the method: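 Test agents were screened against the mec2-1 yeast strain, with defined DNA repair or cell cycle alteration. Growth was scored as inhibition against vehicle-only controls.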

[3] = NCI Yeast Anticancer Drug Screen. Data for the sgs1 mgt1 strain (AID 161);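 also: 0% = growth of cultures given vehicle only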; settings: S. cerevisiae sgs1 mgt1 strain, at 50.0 µM, active compounds read high
Summary of the method: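 Inhibition of yeast growth, normalised to vehicle-treated controls, is reported for a strain bearing genetic alterations in DNA damage repair.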

[4] = NCI Yeast Anticancer Drug Screen. Data for the cln2 rad14 strain (AID 165);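 also: 0% = growth equal to vehicle treated cultures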; settings: S. cerevisiae cln2 rad14 strain, at 50.0 µM, active compounds read high
Summary of the method: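 Growth of compound-exposed yeast (cln2 rad14 genotype) measured and expressed as inhibition relative to vehicle.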

[5] = NCI Yeast Anticancer Drug Screen. Data for the bub3 strain (AID 167); settings: S. cerevisiae bub3 mutant strain, at 50.0 µM, active compounds read high
Summary of the method: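 Readout: yeast growth inhibition, expressed relative to vehicle-only wells. The test organism is a mutant strain from a panel with lesions in DNA repair or checkpoint genes.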

[6] = NCI Yeast Anticancer Drug Screen. Data for the mlh1 rad18 strain (AID 175); settings: S. cerevisiae mlh1 rad18 strain growth inhibition; at 50.0 µM; active compounds read high
Summary of the method: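 In this whole-cell yeast screen, a strain with altered DNA damage repair is challenged with compound, and its growth is measured against matched vehicle-treated controls.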

Compound | growth inhibition [1] | growth inhibition [2] | growth inhibition [3] | growth inhibition [4] | growth inhibition [5] | growth inhibition [6] [%]
CC(C)(C)C1=CC(=O)C(C(C)(C)C)=CC1=O | -2.35% | 3.2% | -17.2% | -55% | -7% | 17.7
CCCNCCC(=O)Nc1ccccc1C(=O)OCC | 3.15% | -18% | 0.2% | -43.1% | 29.3% | -6.25
Oc1cccc(C(c2ccccc2)c2ccccc2)c1 | -0.6% | 0.3% | -5.5% | -11.1% | -3.6% | -3.95
Cc1c(C)c(C)c2cc3c(C)c(C)c(C)c(C)c3cc2c1C | -4.55% | -1.9% | -8.5% | -2.35% | 6.45% | -11.6
COc1ccc(Cc2ccc(OC)c3ccccc23)c2ccccc12 | 9.65% | -2.45% | 4.3% | -30.9% | 15.2% | -5.25
CC(C)(C)CC(=O)Nc1ccccc1 | 28.9% | -4.15% | -17.1% | 13.7% | -8.9% | 9.25
C/C(COC(=O)c1cc(C)nc2ccccc12)=N\O | -22.6% | 17% | -0.65% | -20.8% | 21.1% | -11.6
c1ccc2cc(N=Nc3cccc4ccccc34)ccc2c1 | -10.5% | -17.9% | 1.15% | -19% | 1.1% | -7.75
O=C(/C=C/c1ccccc1)NN1CCOCC1 | 13.5% | 3.25% | 24.1% | -34.5% | 6.55% | -2.95
O=[N+]([O-])c1cccc(-c2csc(NNC3=NC/C(=C/c4ccc5c(c4)OCO5)S3)n2)c1 | 33.5% | -7.9% | 33% | -33.5% | 23.6% | 22.1
Clc1ccc(-c2nnc(-c3ccncc3)o2)c(Cl)c1 | 18.1% | -4.5% | 17.9% | -1.6% | 27.2% | 15.6
Cc1ccc2nc(C)cc(N=[N+]=[N-])c2c1 | -35.6% | -21.8% | -17.1% | -58.9% | -2.2% | -11.5
COc1ccc(N=Cc2ccc(C#N)cc2)cc1 | 9.4% | -25.2% | -7.15% | 7.95% | -12.8% | -4.9
CC=C1C(C(=O)O)C1C(=O)O (stereo unspecified) | 16.9% | 20.8% | -5.2% | -23.2% | 15.3% | -4.4
N#Cc1ccc(OC(=O)Nc2ccccc2C(F)(F)F)cc1 | 2.4% | -18.9% | -5.2% | -2.1% | -14.9% | -0.85
COc1ccc(C(C)=C2C=C(C(C)(C)C)C(=O)C(C(C)(C)C)=C2)cc1 | -26.6% | -16.2% | -17.4% | 34.2% | 1.35% | -17.4

Compound | growth inhibition [1] | growth inhibition [2] | growth inhibition [3] | growth inhibition [4] | growth inhibition [5] | growth inhibition [6] [%]
O=C(NC1CCCN1C(=O)/C=C\c1ccccc1)OCc1ccccc1 (stereo unspecified) | -8.95% | -4.95% | -13.7% | -62.5% | 0.6% | -12.3
CCNCc1cc(Nc2nc(NC3CCC(N(C)C)CC3)c3ccccc3n2)ccc1OC (stereo unspecified) | 2.4% | 7% | -5.8% | 28.3% | 3.45% | 9
Cc1ccc(NC(=S)N2CCCC2)cc1 | 5.9% | -12.9% | -18.8% | -94.2% | -13.4% | -0.7
CC[N+](C)(CC)CC(O)C[N+]1(C)CC2CCCCC2C1 (stereo unspecified) | 13.1% | -1.7% | 6.2% | -10.2% | -4.65% | 4.1
CSc1nc2c(c(O)c(C)c(=O)n2C2OCC(OC(C)=O)C(OC(C)=O)C2OC(C)=O)c(=O)n1C (stereo unspecified) | 10.6% | -26.5% | -15.7% | 2.9% | 2.2% | -1.3
CCCCOCCOCCOC(=O)C(C)O (stereo unspecified) | -5.6% | -4.7% | -3.95% | 5.1% | -7.25% | -14
O=C(Cl)CNS(=O)(=O)c1ccccc1 | 5.45% | 5.1% | 1% | 15.8% | 6.4% | 1.45
O=C(O)/C=N\Nc1nc2ccccc2[nH]1 | -1.85% | -5.95% | 1.9% | -11.1% | -8.05% | 6.8
CCCCCCCCCCCCCCCCOc1ccc(C2=NCC(C)S2)c(C)c1 (stereo unspecified) | 3.6% | 2.6% | 12.1% | 45.7% | -1.6% | 38.1
ClC1CCC(c2ccccc2)CC1 (stereo unspecified) | 9.2% | -3.45% | 1.5% | 3.75% | -11.2% | -2.6
Nc1ccc2ccccc2c1[N+](=O)[O-] | 25.9% | 10.1% | 37.6% | 17.5% | 14.9% | 39.3
ClC(Cl)=C(c1ccccc1)c1ccccc1 | 30.2% | 22.4% | 36.5% | 7.15% | -4.45% | 16.9
O=C(O)CCCc1ccc2c(c1)-c1ccccc1S2=O (stereo unspecified) | 0.65% | 3.8% | 1.25% | -3.6% | -4% | 13.1
Cc1nc(N)nc(-c2ccccc2)c1N=Nc1cc(Cl)cc(Cl)c1 | 5.95% | -8.3% | -3.65% | -6.45% | -5.15% | 7.45
Nc1n[n+]([O-])c2cc([N+](=O)[O-])ccc2[n+]1[O-] | 85.1% (active) | 87.9% (active) | 84.7% (active) | 79.7% (active) | 75.9% (active) | 68
